Experimental data from PubChem BioAssay (NCI).
Compounds without any hit were thinned out: in the full panel of roughly 83,000, 20% have a hit.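 Values shown are percent growth following 48 h exposure of cells in 96-well plates to a single concentration of compound; below 10 was considered active.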 Activity calls are given as the source filed them.

Test system: SR leukemia
Test: NCI-60 one-dose screen, 48 h (100 = growth as untreated, 0 = no growth, -100 = all killed)
Settings: 10 µM unless noted

Row | Compound | growth
1 | COc1cc(-c2csc(NC(=O)Nc3cccc(C(F)(F)F)c3)n2)cc(OC)c1OC | 67.3% (inactive)
2 | O=C(Cc1ccc(Nc2ccnc(C(F)(F)F)c2)cc1)N/N=C/c1ccccc1O | 98.2% (inactive)
3 | COc1ccc2nc(C)cc(Nc3ccccc3O)c2c1 | -32.8% (active)
4 | C[C@]12CCc3nc(Nc4ccc(O)cc4)sc3C1=CC[C@@H]1[C@@H]2CC[C@]2(C)/C(=N/NC(N)=S)CC[C@@H]12 | -5.27% (active)
5 | CN(C)CCOc1nc2c3cccnc3cc(-c3cccc(Cl)c3)c2c2ncccc12 | 0.455% (active)
6 | Oc1[nH]c2ccccc2c1/C=c1/ccc2c(c1)N=C(c1ccc(C(F)(F)F)cc1)N=2 | 12.1% (inactive)
7 | COc1ccc(/C(=C\c2ccc3c(c2)OCO3)C(=O)Nc2nc3ccc(F)cc3s2)cc1OC | 92.5% (inactive)
8 | O=C(Nc1ccccc1Cl)Oc1ccc2ccccc2c1 | 71.1% (inactive)
9 | Nc1nc2c(c3ncccc13)C(c1ccccc1)Cc1ncccc1-2 (stereo unspecified) | 40.7% (inactive)
10 | COc1ccccc1NC(=O)OCC12COCN1COC2 | 93.8% (inactive)
11 | COc1cc2c(cc1C)NC(=O)/C2=C\c1c[nH]c2ccccc12 | 46.4% (inactive)
12 | C=C(C)[C@@H]1CC[C@]2(C)[C@H](CC=C3[C@@H]4C[C@](C)(C(=O)N5CCN(C)CC5)CC[C@]4(C)CC[C@]32C)[C@@]1(C)CCC#N | 39.4% (inactive)
13 | COc1ccc(NC(=O)/C=C/c2ccc(Cl)c(Cl)c2)cn1 | 95.2% (inactive)
14 | CC(C)c1[nH]ncc1-c1nc2ccc3[nH]ncc3c2c2c1CCCC2 | 6.47% (active)
15 | COc1ccc(NC(=O)c2ccc(C(F)(F)F)nc2Nc2ccc(Cl)cc2C)cc1Cl | 23.6% (inactive)
16 | NCCCOc1cc2ccccc2cc1C(=O)NCCCOc1cc2ccccc2cc1C(=O)Nc1ccc(Cl)cc1O | -7.88% (active)
17 | C/C=C(\C)C(C(=O)NC1CCCCC1)N(C(=O)C1CCc2cc(F)ccc2O1)c1ccc([N+](=O)[O-])cc1 (stereo unspecified) | 101% (inactive)
18 | O=C(Cn1nncc1CN1C(=O)CSC1=O)Nc1ccc(F)cc1 | 124% (inactive)
19 | CCC(C)C1NC(=O)c2nc(oc2-c2ccccc2)-c2csc(n2)-c2csc(n2)-c2nc(oc2C)-c2coc(n2)CNC(=O)C(C(C)CC)NC1=O (stereo unspecified) | -47.8% (active)
20 | C=CCn1c(C)nc2cc(Nc3nc(N4CCCC4)nc4nc[nH]c34)ccc21 | -9.28% (active)
21 | Clc1ccc(Nc2ncnc3c2sc2ncccc23)cc1 | 10.4% (inactive)
22 | Cc1ccc(NC(=O)c2nc(S(C)(=O)=O)oc2-c2ccc(F)cc2)cc1Nc1ccc2ncn(C)c(=O)c2c1 | -12.5% (active)
23 | CCCCNCC(O)c1cc(-c2ccc(C(F)(F)F)cc2)nc(-c2ccc(C(F)(F)F)cc2)c1 (stereo unspecified) | -63.7% (active)

Test system: RPMI-8226 leukemia
Test: as above
Settings: 10 µM unless noted

Row | Compound | growth
24 | CCOC(=O)C1=C(C)NC(SCc2nnc(-c3ccc(Cl)cc3)o2)=NC1c1ccc(Cl)cc1 (stereo unspecified) | 35.8% (inactive)
25 | O=Cc1ccc2nc(C(Cl)(Cl)Cl)ccc2c1 | 93.7% (inactive)
26 | CCCc1n(Cc2ccc3ccccc3c2)c2ccccc2[n+]1Cc1ccc2ccccc2c1 | -60.9% (active)
27 | CC(CN1CCN(CCOCCO)CC1)CN1c2ccccc2Sc2ccc(Cl)cc21 (stereo unspecified) | 60% (inactive)
28 | Clc1ccc(Nc2ncnc3c2sc2ncccc23)c(Cl)c1 | 30% (inactive)
29 | COc1ccc(/C=C(/C(=O)N2CCN(c3ccccc3)CC2)c2cc(OC)c(OC)c(OC)c2)cc1O | 10.9% (inactive)
30 | C#CCNC(=S)N/N=C(\C)c1ccccn1 | 12.9% (inactive)
31 | CC(C)NC(=O)OCC#CCOC(=O)NC(C)C | 103% (inactive)
32 | Cc1cc(C)c2c(n1)sc1c(Nc3ccc(Cl)cc3Cl)ncnc12 | 28.4% (inactive)
33 | CCCCn1cnc(-c2cc(-c3ccccc3)cc(C(F)(F)F)c2)n1 | 98.2% (inactive)
34 | O=C1c2ccccc2C(=O)c2c1oc1ccc3ccccc3c21 | 75.9% (inactive)
35 | COC1=CC(c2ccc[nH]2)=N/C1=C\c1[nH]c(C)c(C(=O)CCCCCCCCC(=O)O[C@H]2CC[C@H]3C4CCc5cc(O)ccc5C4CC[C@]23C)c1C (stereo partly specified) | 33.2% (inactive)
36 | CCSc1ccc([C@@H]2[C@@H](N)C(=O)N2c2cc(OC)c(OC)c(OC)c2)cc1 | 18% (inactive)
37 | COc1ccc2[nH]cc(C(c3ccc(Cl)cc3)N3CCCC3)c2c1 (stereo unspecified) | 85.9% (inactive)
38 | Oc1[nH]c2ccc(Cl)cc2c1/C=c1/ccc2c(c1)N=C(c1ccc(F)cc1)N=2 | 69.2% (inactive)
39 | COc1cc(-c2csc(NC(=O)Nc3cccc(C(F)(F)F)c3)n2)cc(OC)c1OC | 18.6% (inactive)
40 | O=C(Cc1ccc(Nc2ccnc(C(F)(F)F)c2)cc1)N/N=C/c1ccccc1O | 29.6% (inactive)
41 | COc1ccc2nc(C)cc(Nc3ccccc3O)c2c1 | 25% (inactive)
42 | C[C@]12CCc3nc(Nc4ccc(O)cc4)sc3C1=CC[C@@H]1[C@@H]2CC[C@]2(C)/C(=N/NC(N)=S)CC[C@@H]12 | -16.3% (active)

Row | Compound | growth
43 | CN(C)CCOc1nc2c3cccnc3cc(-c3cccc(Cl)c3)c2c2ncccc12 | -21.6% (active)
44 | Oc1[nH]c2ccccc2c1/C=c1/ccc2c(c1)N=C(c1ccc(C(F)(F)F)cc1)N=2 | 35.6% (inactive)
45 | COc1ccc(/C(=C\c2ccc3c(c2)OCO3)C(=O)Nc2nc3ccc(F)cc3s2)cc1OC | 102% (inactive)
46 | O=C(Nc1ccccc1Cl)Oc1ccc2ccccc2c1 | 97.8% (inactive)
47 | Nc1nc2c(c3ncccc13)C(c1ccccc1)Cc1ncccc1-2 (stereo unspecified) | 87.4% (inactive)
48 | COc1ccccc1NC(=O)OCC12COCN1COC2 | 99.8% (inactive)
49 | COc1cc2c(cc1C)NC(=O)/C2=C\c1c[nH]c2ccccc12 | 59.7% (inactive)
50 | C=C(C)[C@@H]1CC[C@]2(C)[C@H](CC=C3[C@@H]4C[C@](C)(C(=O)N5CCN(C)CC5)CC[C@]4(C)CC[C@]32C)[C@@]1(C)CCC#N | 32% (inactive)
51 | COc1ccc(NC(=O)/C=C/c2ccc(Cl)c(Cl)c2)cn1 | 49.7% (inactive)
52 | CC(C)c1[nH]ncc1-c1nc2ccc3[nH]ncc3c2c2c1CCCC2 | 33.9% (inactive)
53 | COc1ccc(NC(=O)c2ccc(C(F)(F)F)nc2Nc2ccc(Cl)cc2C)cc1Cl | -17.9% (active)
54 | NCCCOc1cc2ccccc2cc1C(=O)NCCCOc1cc2ccccc2cc1C(=O)Nc1ccc(Cl)cc1O | -18.3% (active)
55 | C/C=C(\C)C(C(=O)NC1CCCCC1)N(C(=O)C1CCc2cc(F)ccc2O1)c1ccc([N+](=O)[O-])cc1 (stereo unspecified) | 79.1% (inactive)
56 | O=C(Cn1nncc1CN1C(=O)CSC1=O)Nc1ccc(F)cc1 | 104% (inactive)
57 | CCC(C)C1NC(=O)c2nc(oc2-c2ccccc2)-c2csc(n2)-c2csc(n2)-c2nc(oc2C)-c2coc(n2)CNC(=O)C(C(C)CC)NC1=O (stereo unspecified) | -63.5% (active)
58 | C=CCn1c(C)nc2cc(Nc3nc(N4CCCC4)nc4nc[nH]c34)ccc21 | 29.9% (inactive)
59 | Clc1ccc(Nc2ncnc3c2sc2ncccc23)cc1 | 38.2% (inactive)
60 | Cc1ccc(NC(=O)c2nc(S(C)(=O)=O)oc2-c2ccc(F)cc2)cc1Nc1ccc2ncn(C)c(=O)c2c1 | 19.3% (inactive)
61 | CCCCNCC(O)c1cc(-c2ccc(C(F)(F)F)cc2)nc(-c2ccc(C(F)(F)F)cc2)c1 (stereo unspecified) | -49.9% (active)
